± gives the standard deviation of the averaged measurements. About 6,200 targets were measured; listed, in parts, are those with the largest changes and a random draw of the rest.
Compound: Nc1ncnc2c1ncn2[C@@H]1O[C@H](COP(=O)(O)OP(=O)(O)NP(=O)(O)O)[C@@H](O)[C@H]1O [adenylyl imidodiphosphate]
Test: NP40-soluble protein abundance relative to vehicle (solubility fold change) (ratio); higher = more soluble protein in presence of AMP-PNP
Outline: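 Data come from three independent experiments in which Dounce-homogenised Jurkat crude lysate was treated at eight concentrations from 0.1 to 10 mM. Treatment ran 10 min at room temperature and then 3 min at 37 °C, after which 0.8% NP40 and benzonase were added for 60 min at 4 °C before ultracentrifugation. The supernatant underwent TMT labelling and LC-MS/MS, and vsn-normalised intensities were expressed as fold change against the detergent-processed vehicle in each replicate.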

Sequence of UniProt O60832 (O60832 whole entry): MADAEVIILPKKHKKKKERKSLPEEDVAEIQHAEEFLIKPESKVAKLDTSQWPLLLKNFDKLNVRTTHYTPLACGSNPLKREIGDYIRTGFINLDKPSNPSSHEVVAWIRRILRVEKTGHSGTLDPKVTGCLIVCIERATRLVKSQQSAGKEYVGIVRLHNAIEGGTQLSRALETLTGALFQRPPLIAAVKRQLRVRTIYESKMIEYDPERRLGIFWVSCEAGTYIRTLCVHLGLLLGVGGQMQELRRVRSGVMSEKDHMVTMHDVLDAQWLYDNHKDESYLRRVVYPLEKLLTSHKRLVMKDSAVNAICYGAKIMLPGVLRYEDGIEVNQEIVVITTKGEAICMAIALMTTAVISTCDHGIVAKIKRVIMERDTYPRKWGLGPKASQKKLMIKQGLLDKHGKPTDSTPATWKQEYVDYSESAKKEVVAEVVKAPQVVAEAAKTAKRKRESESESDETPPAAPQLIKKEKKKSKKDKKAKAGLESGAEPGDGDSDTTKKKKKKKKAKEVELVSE
Sequence of UniProt Q9NWH9 (Q9NWH9 whole entry, one chain of several): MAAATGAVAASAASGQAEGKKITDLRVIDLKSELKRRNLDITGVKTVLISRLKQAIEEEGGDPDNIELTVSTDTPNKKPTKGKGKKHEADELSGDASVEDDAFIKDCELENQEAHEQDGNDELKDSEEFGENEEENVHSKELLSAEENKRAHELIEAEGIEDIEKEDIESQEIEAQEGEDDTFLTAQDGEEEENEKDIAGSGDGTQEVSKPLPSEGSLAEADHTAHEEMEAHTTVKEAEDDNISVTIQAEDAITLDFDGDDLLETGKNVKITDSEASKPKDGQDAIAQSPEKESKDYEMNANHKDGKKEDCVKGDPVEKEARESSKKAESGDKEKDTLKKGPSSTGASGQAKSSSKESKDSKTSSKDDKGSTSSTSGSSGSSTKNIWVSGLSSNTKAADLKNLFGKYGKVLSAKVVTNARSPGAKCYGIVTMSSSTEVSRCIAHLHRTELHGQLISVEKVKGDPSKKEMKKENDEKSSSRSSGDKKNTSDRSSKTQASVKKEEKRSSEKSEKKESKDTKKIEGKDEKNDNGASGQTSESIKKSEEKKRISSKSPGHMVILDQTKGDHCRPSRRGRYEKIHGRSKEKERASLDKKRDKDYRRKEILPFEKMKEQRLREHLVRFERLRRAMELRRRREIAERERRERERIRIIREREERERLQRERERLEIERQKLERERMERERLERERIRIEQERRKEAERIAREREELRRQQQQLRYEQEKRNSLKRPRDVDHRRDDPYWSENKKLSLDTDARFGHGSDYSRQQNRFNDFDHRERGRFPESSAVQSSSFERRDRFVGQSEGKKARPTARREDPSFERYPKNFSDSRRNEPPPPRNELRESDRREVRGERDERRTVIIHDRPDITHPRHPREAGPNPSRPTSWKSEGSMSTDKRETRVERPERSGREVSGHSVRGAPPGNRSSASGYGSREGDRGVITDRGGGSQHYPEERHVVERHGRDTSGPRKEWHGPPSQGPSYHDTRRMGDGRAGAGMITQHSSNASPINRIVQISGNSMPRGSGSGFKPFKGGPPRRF
Sequence of UniProt O00629 (O00629 whole entry): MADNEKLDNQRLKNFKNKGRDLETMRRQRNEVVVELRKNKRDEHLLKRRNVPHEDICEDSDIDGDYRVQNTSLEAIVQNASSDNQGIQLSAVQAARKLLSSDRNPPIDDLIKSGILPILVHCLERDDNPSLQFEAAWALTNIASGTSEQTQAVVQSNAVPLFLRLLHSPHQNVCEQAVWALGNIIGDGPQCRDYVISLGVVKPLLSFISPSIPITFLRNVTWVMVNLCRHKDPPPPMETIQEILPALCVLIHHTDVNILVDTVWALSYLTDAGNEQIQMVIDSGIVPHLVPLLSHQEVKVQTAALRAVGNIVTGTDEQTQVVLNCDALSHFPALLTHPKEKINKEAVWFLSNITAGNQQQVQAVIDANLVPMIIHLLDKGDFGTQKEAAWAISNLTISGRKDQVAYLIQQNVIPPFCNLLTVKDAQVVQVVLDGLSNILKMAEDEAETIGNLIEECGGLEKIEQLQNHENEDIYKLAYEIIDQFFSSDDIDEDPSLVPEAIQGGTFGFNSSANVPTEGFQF
Sequence of UniProt O43290 (O43290 whole entry): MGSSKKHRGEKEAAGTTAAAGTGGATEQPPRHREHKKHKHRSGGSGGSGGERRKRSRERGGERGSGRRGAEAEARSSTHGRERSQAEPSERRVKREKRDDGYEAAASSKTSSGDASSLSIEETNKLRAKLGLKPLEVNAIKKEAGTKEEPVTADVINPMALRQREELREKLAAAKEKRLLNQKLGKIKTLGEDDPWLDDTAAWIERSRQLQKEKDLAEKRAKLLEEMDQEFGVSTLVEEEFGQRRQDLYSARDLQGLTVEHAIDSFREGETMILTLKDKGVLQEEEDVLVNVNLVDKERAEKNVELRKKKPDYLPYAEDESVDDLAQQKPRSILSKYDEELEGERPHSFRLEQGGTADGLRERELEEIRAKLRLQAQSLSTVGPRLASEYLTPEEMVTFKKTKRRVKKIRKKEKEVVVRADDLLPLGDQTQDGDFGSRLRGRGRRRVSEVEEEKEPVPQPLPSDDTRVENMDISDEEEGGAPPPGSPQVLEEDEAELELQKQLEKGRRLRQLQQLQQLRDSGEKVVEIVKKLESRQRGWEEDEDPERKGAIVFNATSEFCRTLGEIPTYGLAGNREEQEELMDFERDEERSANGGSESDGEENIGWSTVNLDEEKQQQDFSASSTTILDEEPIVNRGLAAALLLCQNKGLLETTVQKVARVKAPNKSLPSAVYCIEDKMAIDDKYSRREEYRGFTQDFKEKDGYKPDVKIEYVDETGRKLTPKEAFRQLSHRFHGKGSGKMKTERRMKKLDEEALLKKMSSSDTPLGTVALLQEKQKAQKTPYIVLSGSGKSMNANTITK
Sequence of UniProt P98171 (P98171 whole entry, one chain of several): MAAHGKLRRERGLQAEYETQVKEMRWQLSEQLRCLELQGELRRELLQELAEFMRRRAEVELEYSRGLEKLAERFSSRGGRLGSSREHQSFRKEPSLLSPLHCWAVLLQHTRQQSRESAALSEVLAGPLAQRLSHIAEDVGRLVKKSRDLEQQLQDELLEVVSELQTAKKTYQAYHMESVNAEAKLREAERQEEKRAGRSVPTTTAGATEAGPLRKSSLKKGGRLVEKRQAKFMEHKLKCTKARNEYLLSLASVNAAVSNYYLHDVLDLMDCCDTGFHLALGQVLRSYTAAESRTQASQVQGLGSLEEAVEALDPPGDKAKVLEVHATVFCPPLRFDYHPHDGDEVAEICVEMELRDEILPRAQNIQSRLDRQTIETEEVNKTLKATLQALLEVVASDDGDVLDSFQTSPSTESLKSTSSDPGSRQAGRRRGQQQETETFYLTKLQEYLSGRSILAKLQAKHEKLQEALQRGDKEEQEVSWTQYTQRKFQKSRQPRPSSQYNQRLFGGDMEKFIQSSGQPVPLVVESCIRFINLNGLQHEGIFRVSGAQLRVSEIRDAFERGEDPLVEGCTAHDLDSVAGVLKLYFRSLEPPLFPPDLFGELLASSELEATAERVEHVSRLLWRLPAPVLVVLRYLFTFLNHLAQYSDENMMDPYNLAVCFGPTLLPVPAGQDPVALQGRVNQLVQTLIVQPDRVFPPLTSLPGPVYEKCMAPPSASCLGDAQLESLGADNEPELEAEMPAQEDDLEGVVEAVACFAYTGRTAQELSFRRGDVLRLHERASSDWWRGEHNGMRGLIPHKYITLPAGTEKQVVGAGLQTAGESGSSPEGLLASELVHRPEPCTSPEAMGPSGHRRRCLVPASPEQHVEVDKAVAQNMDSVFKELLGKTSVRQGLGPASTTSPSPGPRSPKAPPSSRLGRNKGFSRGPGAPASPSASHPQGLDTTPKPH
Sequence of UniProt Q96S38 (Q96S38 whole entry, one chain of several): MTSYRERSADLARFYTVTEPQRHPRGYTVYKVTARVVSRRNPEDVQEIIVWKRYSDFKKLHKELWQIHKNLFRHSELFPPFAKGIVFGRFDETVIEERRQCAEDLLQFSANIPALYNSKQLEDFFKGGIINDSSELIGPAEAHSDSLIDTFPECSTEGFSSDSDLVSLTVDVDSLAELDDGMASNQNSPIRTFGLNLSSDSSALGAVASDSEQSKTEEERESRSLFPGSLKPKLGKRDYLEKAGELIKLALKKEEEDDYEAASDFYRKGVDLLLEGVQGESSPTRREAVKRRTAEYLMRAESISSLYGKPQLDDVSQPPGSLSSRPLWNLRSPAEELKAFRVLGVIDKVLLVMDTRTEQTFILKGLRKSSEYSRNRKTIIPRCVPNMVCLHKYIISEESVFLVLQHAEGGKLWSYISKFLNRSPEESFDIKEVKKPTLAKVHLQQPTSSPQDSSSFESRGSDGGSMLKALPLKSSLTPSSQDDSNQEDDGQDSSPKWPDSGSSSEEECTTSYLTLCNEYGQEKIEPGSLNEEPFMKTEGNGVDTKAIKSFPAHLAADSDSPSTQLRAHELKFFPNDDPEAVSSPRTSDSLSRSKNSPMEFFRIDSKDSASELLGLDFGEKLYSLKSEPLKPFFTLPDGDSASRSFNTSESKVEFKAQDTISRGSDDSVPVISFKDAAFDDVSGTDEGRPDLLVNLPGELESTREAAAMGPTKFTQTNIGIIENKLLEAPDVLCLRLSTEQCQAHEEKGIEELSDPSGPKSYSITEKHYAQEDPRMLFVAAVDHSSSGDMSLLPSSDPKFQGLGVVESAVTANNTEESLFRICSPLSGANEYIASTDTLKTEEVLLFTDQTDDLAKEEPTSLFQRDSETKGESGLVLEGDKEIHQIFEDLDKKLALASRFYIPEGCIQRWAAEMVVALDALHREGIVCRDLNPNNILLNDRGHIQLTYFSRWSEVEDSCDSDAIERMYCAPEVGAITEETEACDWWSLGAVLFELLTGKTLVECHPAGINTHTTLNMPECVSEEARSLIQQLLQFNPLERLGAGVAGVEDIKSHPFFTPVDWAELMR
Sequence of UniProt P61769 (P61769 whole entry, one chain of several): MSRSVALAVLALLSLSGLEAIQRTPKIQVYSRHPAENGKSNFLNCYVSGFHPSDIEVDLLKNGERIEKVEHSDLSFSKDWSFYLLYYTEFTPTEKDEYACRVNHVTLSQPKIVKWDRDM

Target	NP40-soluble protein abundance (concentration: 1mM)	NP40-soluble protein abundance (concentration: 2mM)	NP40-soluble protein abundance (concentration: 4mM)	NP40-soluble protein abundance (concentration: 6mM)	NP40-soluble protein abundance (concentration: 8mM)	NP40-soluble protein abundance (concentration: 10mM)
E9PJF5|G5E9I4|H0YCF7|Q9HCU9 (UniProt Q9HCU9)	1.03 ± 0.018	1.05 ± 0.04	1.01 ± 0.012	1 ± 0.016	0.989 ± 0.041	1.02 ± 0.051
K7EKM7 (UniProt O75264)	1 ± 0.035	0.988 ± 0.015	1 ± 0.038	0.971 ± 0.032	0.9753 ± 0.0085	1.01 ± 0.014
F5H7T0|F6RJM5|Q96S38|Q96S38-2 (UniProt Q96S38)	0.999 ± 0.0077	1.02 ± 0.028	1.01 ± 0.034	0.9695 ± 0.004	0.991 ± 0.023	0.965 ± 0.046
DKC1 (UniProt O60832)	1.049 ± 0.0097	1.1 ± 0.057	1.13 ± 0.028	1.21 ± 0.051	1.29 ± 0.046	1.36 ± 0.083
H3BLV9|Q5R363|Q96SB4|Q96SB4-3|Q96SB4-4 (UniProt Q96SB4)	1.08 ± 0.011	1.14 ± 0.035	1.22 ± 0.035	1.29 ± 0.036	1.359 ± 0.011	1.46 ± 0.044
H0YLF3|P61769 (UniProt P61769)	0.99 ± 0.055	0.977 ± 0.084	0.923 ± 0.1	0.879 ± 0.15	0.971 ± 0.035	0.917 ± 0.076
E7EQN5|P98171|P98171-2 (UniProt P98171)	0.999 ± 0.013	0.997 ± 0.05	1.02 ± 0.032	1.03 ± 0.077	1.01 ± 0.056	1.04 ± 0.023
H0YLE6|Q9NWH9 (UniProt Q9NWH9)	1.05 ± 0.044	1.11 ± 0.083	1.08 ± 0.039	1.12 ± 0.092	1.11 ± 0.094	1.17 ± 0.094
N4BP1 (UniProt O75113)	1.01 ± 0.014	1.02 ± 0.039	1.02 ± 0.032	0.979 ± 0.027	0.96 ± 0.012	0.954 ± 0.028
KPNA4 (UniProt O00629)	1.07 ± 0.029	1.074 ± 0.0097	1.07 ± 0.016	1.03 ± 0.047	1.05 ± 0.051	1.05 ± 0.037
SART1 (UniProt O43290)	1.07 ± 0.048	1.12 ± 0.054	1.11 ± 0.034	1.22 ± 0.089	1.26 ± 0.067	1.36 ± 0.081
F8VVZ0|P61020 (UniProt P61020)	1.03 ± 0.028	0.993 ± 0.013	1.01 ± 0.024	1.07 ± 0.026	1.08 ± 0.064	1.05 ± 0.018
